Results filed as inconclusive are left out. A call without a number means that no potency is given here. Values without a mark were called inactive. Active and inactive are the calls of the source. Unless noted, calls follow the shape of the dose curve; as a rule, active = well fitted curve in the direction sought with a large enough effect; inconclusive = small, poorly fitted or top-dose-only effect, or another doubt; inactive = no such curve, though single readings can be large; an effect the other way counts as inactive or inconclusive.
Tests used:
[1] = qHTS for Inhibitors of Plasmodium falciparum (DD2) proliferation (AID 504314);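 also: parasite DNA measured by SYBR Green fluorescence after red cell lysis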
Procedure, shortened: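 SYBR Green DNA-fluorescence growth assay: infected RBCs at 0.3% parasitemia, 2.5% hematocrit, 72 h compound exposure, 37C, 5% CO2; overnight lysis with dye at RT; normalized to 0.29 uM artemisinin and vehicle.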

[2] = qHTS for Inhibitors of Plasmodium falciparum (7G8) proliferation (AID 504316); also: nearly all actives have a fitted effect of over 65% in size; also: potency is read from the fitted curve at half-maximal effect
Procedure, shortened: (§1)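 Parasite growth measured as SYBR Green DNA fluorescence (ex 485, em 535 nm) after overnight lysis following 72 h culture at 37 °C, 0.3% parasitemia, 2.5% hematocrit. Values normalized against DMSO and 0.29 uM artemisinin controls, with plate-stack correction.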

[3] = qHTS for Inhibitors of Plasmodium falciparum (HB3) proliferation (AID 504318); also: nearly all actives have a fitted effect of over 60% in size
Procedure, shortened: as §1

[4] = qHTS for Inhibitors of Plasmodium falciparum (CP250) proliferation (AID 504320)
Procedure, shortened: as §1

[5] = molecular target: Atrial natriuretic peptide receptor 1 (Homo sapiens) (UniProt P16066); assay: Natriuretic polypeptide receptor (hNpr1) antagonism - Pilot CMLD screen (AID 1347052; calls by dose curve;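 also: HEK293 cells with hNpr1 stimulated by hNppA peptide at 0.1 nM; cGMP level read as GloSensor luciferase luminescence after agonist stimulation; series mostly up to about 9.2 µM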)
Chain of Atrial natriuretic peptide receptor 1 (Homo sapiens) (P16066 whole entry, looked up): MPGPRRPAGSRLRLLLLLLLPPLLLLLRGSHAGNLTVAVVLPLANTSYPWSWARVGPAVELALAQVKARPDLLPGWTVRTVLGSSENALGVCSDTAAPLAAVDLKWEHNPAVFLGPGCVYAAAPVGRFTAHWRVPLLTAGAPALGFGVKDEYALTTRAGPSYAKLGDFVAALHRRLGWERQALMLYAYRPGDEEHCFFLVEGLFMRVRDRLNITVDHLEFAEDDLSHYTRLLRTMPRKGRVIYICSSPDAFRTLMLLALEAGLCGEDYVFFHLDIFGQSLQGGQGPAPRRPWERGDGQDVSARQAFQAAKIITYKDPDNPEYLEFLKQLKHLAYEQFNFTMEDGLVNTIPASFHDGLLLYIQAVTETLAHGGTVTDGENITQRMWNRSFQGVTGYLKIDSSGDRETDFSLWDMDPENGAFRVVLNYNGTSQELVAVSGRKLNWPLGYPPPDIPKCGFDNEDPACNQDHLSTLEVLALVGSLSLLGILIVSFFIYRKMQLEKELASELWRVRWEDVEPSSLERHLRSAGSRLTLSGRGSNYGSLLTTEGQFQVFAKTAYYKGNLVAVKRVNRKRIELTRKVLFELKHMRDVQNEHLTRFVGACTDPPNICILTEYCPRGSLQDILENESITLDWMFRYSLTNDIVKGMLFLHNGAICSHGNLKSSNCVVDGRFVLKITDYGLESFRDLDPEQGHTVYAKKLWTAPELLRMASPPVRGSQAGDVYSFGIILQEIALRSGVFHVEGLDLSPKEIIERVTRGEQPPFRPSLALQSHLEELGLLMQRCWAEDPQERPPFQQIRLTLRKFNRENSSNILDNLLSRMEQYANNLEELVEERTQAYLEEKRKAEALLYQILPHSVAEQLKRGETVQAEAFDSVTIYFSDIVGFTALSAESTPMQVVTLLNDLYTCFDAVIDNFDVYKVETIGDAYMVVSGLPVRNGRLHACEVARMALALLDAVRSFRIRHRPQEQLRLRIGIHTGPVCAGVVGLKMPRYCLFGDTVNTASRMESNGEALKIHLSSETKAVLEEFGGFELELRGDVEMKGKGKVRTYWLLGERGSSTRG

For `CCOC(=O)C1=CN(CCC=C(C)C)C(=O)NC1c1ccccc1` (configuration not stated), the Potency [1] was “inactive”, the Potency [2] was “inactive” and the Potency [3] was “inactive”. For the same molecule, the Potency [4] was “inactive” and the Potency [5] was “inactive”.

For `CCN1C(=NCc2ccc(OC)cc2)NC(c2cccc(F)c2)C(C(=O)OC)=C1C` (configuration not stated), the Potency [1] was “inactive”, the Potency [2] was “inactive” and the Potency [3] was “inactive”. The Potency [5] was “inactive”.

In the case of `COc1ccc(C(O)C2=CCCC2=O)cc1` (configuration not stated), the Potency [1] is reported as “inactive”, the Potency [2] is reported as “inactive” and the Potency [3] is reported as “inactive”. The Potency [4] was “inactive” and the Potency [5] was “inactive”.

For `CC(=O)OC[C@H]1O[C@H](CC=NO[C@H](C)c2cn([C@H](CO)Cc3ccccc3)nn2)C=C[C@@H]1OC(C)=O`, the Potency [1] was “inactive”, the Potency [2] was “inactive” and the Potency [3] was “inactive”. The Potency [4] was “inactive” and the Potency [5] was “inactive”.

With `CC1(OC(=O)C2CCCC2)C(=O)C=C2C=C(c3ccsc3)N(CC3CC3)C=C2C1=O` (configuration not stated) the activity, negative = inhibition [1] was -6.74% [at 1.12 µM], the Potency [2] was “inactive” and the Potency [3] was “inactive”. The Potency [4] was “inactive” and the Potency [5] was “inactive”.

For `CCOC(=O)CN1C(=O)NC(c2cccc(F)c2)C(C(=O)OC)=C1C` (configuration not stated), the Potency [1] was “inactive”, the Potency [2] was “inactive” and the Potency [3] was “inactive”. The Potency [4] was “inactive” and the Potency [5] was “inactive”.

With `CCN(CCNC(=O)[C@H]1C=C(OC)C(=O)C[C@H](c2ccccc2)[C@@H]1C)C(C)=O` the Potency [1] was “inactive”, the Potency [2] was “inactive” and the Potency [3] was “inactive”. For the same molecule, the Potency [4] was “inactive” and the Potency [5] was “inactive”.

For `O=C1OC2(CCCCC2)CC2=C1[C@H]1O[C@](c3ccsc3)(Cc3ccccc31)O2`, the Potency [1] was “inactive”, the Potency [2] was “inactive” and the Potency [3] was “inactive”. For the same molecule, the Potency [4] was “inactive” and the Potency [5] was “inactive”.

For `CCCCc1cc2c(cn1)=C(OC(=O)c1ccco1)C(C)(OC(=O)CC)C(=O)C=2` (configuration not stated), the activity, negative = inhibition [1] was 5.3% [at 1.12 µM], the Potency [2] was 1.51 µM (active) and the Potency [3] was “inactive”. The Potency [5] was “inactive”.

For `CCN1C(=O)N[C@@H](c2cccc(C(F)(F)F)c2)[C@H](C(C)=O)[C@H]1C`, the Potency [1] was “inactive”, the Potency [2] was “inactive” and the Potency [3] was “inactive”. The Potency [4] was “inactive” and the Potency [5] was “inactive”.

With `CCOC(=O)NN=C1C[C@@H](O)[C@@H](O)[C@@H]2[C@H]3C(=O)N(Cc4ccc5c(c4)OCO5)C(=O)[C@@H]3CC[C@H]12` the Potency [1] was “inactive”, the Potency [2] was “inactive” and the Potency [3] was “inactive”. The Potency [4] was “inactive” and the Potency [5] was “inactive”.

With `C[C@@H]1CC[C@H]2C(=O)O[C@@H](Cc3ccccc3)CN2[C@@H]1c1ccc(Br)cc1` the Potency [1] was “inactive”, the Potency [2] was “inactive” and the Potency [3] was “inactive”. The Potency [4] was “inactive” and the Potency [5] was “inactive”.

With `CC(C)=CCCC(C)=CCON=C1C[C@@H](O)[C@@H](O)[C@@H]2[C@H]3C(=O)N(C[C@@H]4CCCO4)C(=O)[C@@H]3CC[C@@H]12` the Potency [1] was “inactive”, the Potency [2] was “inactive” and the Potency [3] was “inactive”. The Potency [4] was “inactive” and the Potency [5] was “inactive”.

In the case of `CCOC(=O)CN1C(=O)NC(c2ccccc2)C(C(C)=O)=C1C` (configuration not stated), the Potency [1] is reported as “inactive”, the Potency [2] is reported as “inactive” and the Potency [3] is reported as “inactive”. For the same molecule, the Potency [4] was “inactive” and the Potency [5] was “inactive”.

With `CC(=O)OC[C@H]1O[C@@H](ON=CC[C@@H]2C=C[C@@H](OC(C)=O)[C@@H](COC(C)=O)O2)[C@@H](OC(C)=O)[C@@H](OC(C)=O)[C@@H]1OC(C)=O` the Potency [1] was “inactive”, the Potency [2] was “inactive” and the Potency [3] was “inactive”. For the same molecule, the Potency [4] was “inactive” and the Potency [5] was “inactive”.

With `c1ccc(-c2nc(-c3ccccc3)c(NC3CCCCC3)o2)cc1` the Potency [1] was “inactive”, the Potency [2] was “inactive” and the Potency [3] was “inactive”. For the same molecule, the Potency [4] was “inactive” and the Potency [5] was “inactive”.

For `CCCCCCCC1=CC2=C(Cl)C(=O)C(C)(OC(C)=O)C(=O)C2=CO1` (configuration not stated), the Potency [1] was “inactive”, the Potency [2] was “inactive” and the Potency [3] was “inactive”. For the same molecule, the Potency [4] was “inactive” and the Potency [5] was “inactive”.

In the case of `COC(=O)[C@H](C=C[C@H](C)Cc1cc(Br)cc(OCc2ccccc2)c1OC)OCc1ccccc1`, the Potency [1] is reported as “inactive”, the Potency [2] is reported as “inactive” and the Potency [3] is reported as “inactive”. The Potency [4] was “inactive” and the Potency [5] was “inactive”.

For `C[C@H]1Cc2c(COc3ccccc3)nc3c(c2CO1)CN(C(=O)C1CCCCC1)CC3`, the activity, negative = inhibition [1] was -0.952% [at 1.12 µM], the Potency [2] was “inactive” and the Potency [3] was “inactive”. For the same molecule, the Potency [4] was “inactive” and the Potency [5] was “inactive”.

In the case of `CCCCc1nc2c(c3c1C[C@H](C)OC3)CN(C(=O)Cc1cccs1)CC2`, the Potency [1] is reported as “inactive”, the Potency [2] is reported as “inactive” and the Potency [3] is reported as “inactive”. For the same molecule, the Potency [4] was “inactive” and the Potency [5] was “inactive”.

With `COC(=O)N[C@@H](c1cccc(F)c1)[C@@H](C)[N+](=O)[O-]` the Potency [1] was “inactive”, the Potency [2] was “inactive” and the Potency [3] was “inactive”. The Potency [4] was “inactive” and the Potency [5] was “inactive”.

For `C=CCOC(=O)NC(c1ccc(F)c(F)c1)C(C(=O)CCl)C(=O)OC` (configuration not stated), the Potency [1] was “inactive”, the Potency [2] was “inactive” and the Potency [3] was “inactive”. The Potency [4] was “inactive” and the Potency [5] was “inactive”.

For `COCCN1C(=NCC(C)C)NC(c2ccccc2)C(C(=O)OC)=C1C` (configuration not stated), the Potency [1] was “inactive”, the Potency [2] was “inactive” and the Potency [3] was “inactive”. The Potency [4] was “inactive” and the Potency [5] was “inactive”.

For `C=CCN1C(=O)[C@@]2(CC(C)=CC[C@@H](C)O2)c2c(Br)cccc21`, the Potency [1] was “inactive”, the Potency [2] was “inactive” and the Potency [3] was “inactive”. For the same molecule, the Potency [4] was “inactive” and the Potency [5] was “inactive”.

With `CC(C)CON=C1C[C@@H](O)[C@@H](O)[C@@H]2[C@H]3C(=O)N(Cc4ccccc4)C(=O)[C@@H]3CC[C@@H]12` the Potency [1] was “inactive”, the Potency [2] was “inactive” and the Potency [3] was “inactive”. For the same molecule, the Potency [4] was “inactive” and the Potency [5] was “inactive”.

With `CCOC(=O)NN=C1C[C@@H](O)[C@@H](O)[C@@H]2[C@H]3C(=O)N(c4cccc(Oc5ccccc5)c4)C(=O)[C@@H]3CC[C@@H]12` the Potency [1] was “inactive”, the Potency [2] was “inactive” and the Potency [3] was “inactive”. For the same molecule, the Potency [5] was “inactive”.

Source: PubChem BioAssay (NCATS)
